{
  "source": "PubChem BioAssay",
  "data": [
    {"experiment": "TOR pathway CIT2 reporter hit retest – S. cerevisiae, GFP fusion, cherry picks, mother/daughter gates, confirmation (AID 2274)", "conditions": "S. cerevisiae CIT2-GFP strain, flow cytometry, 3 h; measured here: daughter cell gate; at 10 µM; stronger effect = higher value", "units": {"GFP response, % of DMSO": "%"}, "values": [
      {"molecule": "COc1cccc2cc(C(=O)N3CCN(C/C=C/c4ccccc4)CC3)c(=O)oc12", "GFP response, % of DMSO": 93.8},
      {"molecule": "O=S(=O)(/N=C(\\Sc1ccc(Cl)cc1)c1ccccc1)c1ccccc1", "GFP response, % of DMSO": 92.3},
      {"molecule": "Cc1ccc(/C=c2\\sc3nc(-c4cccs4)nn3c2=O)o1", "GFP response, % of DMSO": 101},
      {"molecule": "N=c1n(CCN2CCCCC2)c2ccccc2n1CC(=O)c1ccc(Cl)c(Cl)c1", "GFP response, % of DMSO": 93.2},
      {"molecule": "COc1ccc(/C=C/C(=O)NC(=S)NNC(=O)c2cnccn2)cc1", "GFP response, % of DMSO": 99.1},
      {"molecule": "CCCCNc1c(-c2ccc(SC(C)CC)cc2)nc2ccccn12", "note": "(stereo not given)", "GFP response, % of DMSO": 89.9},
      {"molecule": "CCOC(=O)Cc1csc(NC(=O)CSc2nnc(-c3ccc(C)cc3)o2)n1", "GFP response, % of DMSO": 98.3},
      {"molecule": "COc1ccc(C2=NN(S(C)(=O)=O)C(c3ccc4nccnc4c3)C2)cc1", "note": "(stereo not given)", "GFP response, % of DMSO": 93.2},
      {"molecule": "Oc1c(Br)cc(Br)cc1C=Nc1ccc2c(c1)OCO2", "GFP response, % of DMSO": 98.3},
      {"molecule": "CCOc1ccc(Nc2nc(N(C)c3ccccc3)nc(N)c2[N+](=O)[O-])cc1", "GFP response, % of DMSO": 104},
      {"molecule": "CC[n+]1cc(C)ccc1/C=C/c1ccc(N(C)C)cc1", "GFP response, % of DMSO": 141},
      {"molecule": "COc1ccc(/C=C/C(=O)c2ccc(OC)cc2O)cc1", "GFP response, % of DMSO": 102},
      {"molecule": "COc1ccc(-c2sc(C(=O)c3ccc(Cl)cc3Cl)cc2CC(=O)O)cc1", "GFP response, % of DMSO": 105},
      {"molecule": "Cn1c(=O)[nH]c(=O)c2c1nc(N1CCCCC1)n2CCOc1ccccc1", "GFP response, % of DMSO": 101},
      {"molecule": "COCc1nnc(NC(=O)c2ccc(S(=O)(=O)N3CCCCCC3)cc2)o1", "GFP response, % of DMSO": 97.4},
      {"molecule": "CC(C)c1ccc(C2C3CSCC=C3C(C#N)=C(N)C2(C#N)C#N)cc1", "note": "(stereo not given)", "GFP response, % of DMSO": 100},
      {"molecule": "CC(C)(C)C(=O)C(Cl)C(=O)Nc1ccccc1", "note": "(stereo not given)", "GFP response, % of DMSO": 106},
      {"molecule": "CCOC(=O)CSC1=NC(=O)/C(=C\\c2ccc(Cl)cc2)S1", "GFP response, % of DMSO": 81.6},
      {"molecule": "Cc1ccc(/C=C/C(=O)N2CC(C)CC(C)C2)o1", "note": "(stereo not given)", "GFP response, % of DMSO": 103},
      {"molecule": "CCOc1c(Br)ccc2c1sc1nc[nH]c(=O)c12", "GFP response, % of DMSO": 97.6},
      {"molecule": "Cc1cc(NC(=O)c2cc3ccccc3o2)ccc1NC(=O)c1ccccc1", "GFP response, % of DMSO": 101},
      {"molecule": "COc1ccc(C(=O)Nc2cccc(C)c2)cc1", "GFP response, % of DMSO": 108},
      {"molecule": "O=C1c2ccccc2C(=O)c2c([N+](=O)[O-])ccc(O)c21", "GFP response, % of DMSO": 93.7},
      {"molecule": "Nc1ccccc1NC(=O)c1ccccc1", "GFP response, % of DMSO": 103},
      {"molecule": "Cc1ccccc1N1C(=O)c2cccc3c(N(C)CCO)ccc(c23)C1=O", "GFP response, % of DMSO": 102},
      {"molecule": "O=C(/C=C/c1ccccc1)Nc1ncn[nH]1", "GFP response, % of DMSO": 100},
      {"molecule": "CCCCCCCCC/C(=N\\O)c1ccccn1", "GFP response, % of DMSO": 90.5},
      {"molecule": "COc1cccc2c1Oc1ncccc1N(C(=O)CCC(=O)NCc1ccc(C)cc1)C2", "GFP response, % of DMSO": 99.2},
      {"molecule": "C/C(=N\\NC(=O)c1ccc(Br)cc1)c1ccccc1", "GFP response, % of DMSO": 99.1},
      {"molecule": "NS(=O)(=O)c1ccc(S(=O)(=O)c2ccccc2)nc1", "GFP response, % of DMSO": 105},
      {"molecule": "Cc1nn(Cc2ccc([N+](=O)[O-])cc2)c(=O)n1-c1cccc(Cl)c1", "GFP response, % of DMSO": 101},
      {"molecule": "O=C(c1ccccc1Br)N1CCN(c2ccccc2)CC1", "GFP response, % of DMSO": 94.8},
      {"molecule": "Cc1c(NC(=O)Nc2ccc3c(c2)OCO3)c(=O)n(-c2ccccc2)n1C", "GFP response, % of DMSO": 100},
      {"molecule": "COc1ccc(C(=O)/C=C/c2ccccc2C(F)(F)F)cc1", "GFP response, % of DMSO": 106},
      {"molecule": "CCc1noc(C)c1C(=O)Nc1nc(-c2cc(C)ccc2C)c(C)s1", "GFP response, % of DMSO": 99.7},
      {"molecule": "CC(C)(C)n1nc(-c2ccc(Cl)cc2)c2c(N)ncnc21", "GFP response, % of DMSO": 46.1},
      {"molecule": "O=c1oc2cc(Oc3c([N+](=O)[O-])cc(C(F)(F)F)cc3[N+](=O)[O-])ccc2c2c1CCCC2", "GFP response, % of DMSO": 97.4},
      {"molecule": "Cc1occc1-c1nnc(-c2cc([N+](=O)[O-])cc([N+](=O)[O-])c2)o1", "GFP response, % of DMSO": 85.7},
      {"molecule": "CCOc1ccc(Nc2ccc(C(=O)O)cc2[N+](=O)[O-])cc1", "GFP response, % of DMSO": 95.6},
      {"molecule": "Cc1nnc(NC(=O)c2csc3c2CCC(C)C3)s1", "note": "(stereo not given)", "GFP response, % of DMSO": 76.8}
    ]}
  ]
}
